# Results from PubChem BioAssay.
# System: Lefty1
# Assay: Lefty1 binders on small-molecule microarrays, primary screen, biochemical, small-molecule microarray, 635/667 nm fluorescence (AID 1139)
# Conditions: small-molecule microarray binding, fluorescence 635/667; higher = more signal
row,Compound,composite z-score
1,CO[C@H]1O[C@H](CO)[C@@H](OC(=O)Nc2ccc(Oc3ccccc3)cc2)[C@H](OC(=O)Nc2ccccc2)[C@H]1OC(=O)Nc1ccccc1,0.444
2,O=C(CS)NCCCCCCNC(=O)[C@H]1C[C@H]2C(=O)NCC(=O)N2[C@H]1c1ccc(O)cc1,-0.0467
3,COCCOC(=O)N1C(=O)[C@@]2(c3cc(C#CCCO)ccc31)[C@H](c1ccc(O)cc1)N1[C@H](c3ccccc3)[C@H](c3ccccc3)OC(=O)[C@H]1[C@@H]2C(N)=O,0.296
4,CC(C)(C)N1CC=CC23O[C@@H]4/C=C\CCCOC(=O)C4[C@H]2C(=O)N(CCO)[C@@H]3C1=O (some centres undefined),-0.86

# System: wheat germ agglutinin (Triticum aestivum), Alexa647-labelled
# Assay: wheat germ agglutinin binders on compound microarrays, profiling panel, artefact control for SMM control-protein annotation, biochemical, small-molecule microarray, 635/667 nm fluorescence (AID 1140);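 note: score merges 667 nm feature emission with signal to noise over triplicate slides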
# Conditions: WGA-A647 binding, 635 nm fluorescence, higher = more signal
row,Compound,composite z-score
1,COc1cc(CO)ccc1OC(C)=O,0.243
2,COc1ccc(C#Cc2ccc3c(c2)[C@]2(C(=O)N3)[C@H](c3ccc(O)cc3)N3[C@H](c4ccccc4)[C@H](c4ccccc4)OC(=O)[C@H]3[C@@H]2C(=O)N2CCCCCCC2)cc1,1.35
3,CN1C=C(C(=O)OCCS(C)(=O)=O)C(C(=O)OCCS(C)(=O)=O)=CC(CCCO)=CC1C1CC1 (centres undefined),0.288
4,COCCOC(=O)N1C(=O)[C@@]2(c3cc(C#CCC(C(=O)OC)C(=O)OC)ccc31)[C@H](c1ccc(O)cc1)N1[C@H](c3ccccc3)[C@H](c3ccccc3)OC(=O)[C@H]1[C@@H]2C(N)=O,0.252
5,COc1ccc(NN2C(C(O)c3ccc(OC)c(OCc4ccccc4)c3)C=CC3C(=O)N(C4CCCCC4)C(=O)C32)cc1 (centres undefined),0.571
6,CC(C)N1CC=CC23O[C@@H]4C=CCOC(=O)[C@@H]4[C@H]2C(=O)N(CCO)[C@@H]3C1=O (some centres undefined),-0.249
7,O=C1c2ccccc2[C@@]2(Cc3ccccc3N(Cc3ccccc3)C2=O)[C@H](c2ccc(CO)cc2)N1C1CCCCC1,0.0291
8,CO[C@H]1O[C@H](CO)[C@@H](OC(=O)Nc2ccc3c(c2)OCO3)[C@H](OC(=O)Nc2ccccc2)[C@H]1OC(=O)Nc1ccccc1,0.928
9,CC(C)C[C@@H]1NC(=O)[C@@H]2C[C@H](C(=O)NCCCCCC[N+](C)(C)C)[C@H](c3ccc(O)cc3)N2C1=O,0.56
10,N#Cc1ccc(NN2C(C(O)C3CCCCC3)C=CC3C(=O)N(c4ccccc4)C(=O)C32)cc1 (centres undefined),0.847
11,O=c1oc(-c2ccccc2)nc2cc(Br)ccc12,0.466
12,COC(=O)[C@@]1(Cc2ccc(OC)cc2)[C@H]2c3cc(C(=O)N(C)C)n(Cc4c(OC)[nH]cc(C)c4=O)c3C[C@H]2CN1C(=O)c1ccccc1,0.59
13,CC(C)NC(=O)[C@@H]1c2ccccc2C(=O)N(Cc2ccccc2)[C@H]1c1ccc(CO)cc1,0.826
14,O=C1C=CC(=O)[C@@H]2CC(COc3ccccc3)=C3[C@@H](CCc4ccccc4)OB(O)C[C@@H]3[C@H]12,-0.158
15,C=CCC(OC(C)=O)[C@@H]1[C@@H](N(Cc2cccc3ccccc23)C(=O)c2cccc3ccccc23)c2cc(OCCCO)ccc2N1C(=O)c1ccc2ccccc2n1 (some centres undefined),-0.243
16,O=C1[C@]2(CO)C=C(Br)[C@@H](C[C@@H]2c2ccccc2)[C@@]12CO2,0.492
17,COCC1=C2[C@@H](CCc3ccccc3)OB(O)C[C@@H]2[C@@H]2C(=O)N(Cc3ccccc3)C(=O)[C@@H]2C1,0.397
18,CCOC(=O)C1=CC[C@@H](c2ccccc2)N(S(=O)(=O)c2ccc(C)cc2)[C@H]1C(=O)OCC,0.951

row,Compound,composite z-score
1,Cc1ccccc1C(O)C1C=CC2C(=O)N(C)C(=O)C2N1Nc1ccccc1 (centres undefined),1.38
2,C=CCC(OC(C)=O)[C@@H]1[C@@H](N(Cc2ccc(-c3ccccc3)cc2)C(=O)Cc2ccc(OC)cc2)c2cc(OCCCO)ccc2N1C(=O)c1ccc2ccccc2n1 (some centres undefined),0.22
3,CCN(CC)c1ccc(N2CC=CC34O[C@@H]5C=CCCOC(=O)C5[C@H]3C(=O)N(CCCCCO)[C@@H]4C2=O)cc1 (some centres undefined),0.169
4,C[C@]1(C(=O)NCc2ccccc2)c2ccccc2C(=O)N(Cc2ccc(OC(F)(F)F)cc2)[C@H]1c1ccc(CO)cc1,-0.403
5,CC(=O)Nc1cc(Br)ccc1C(=O)O,0.625
6,COC(=O)C[C@H]1O[C@]2(C(=O)N(Cc3ccccc3)c3ccc(NC(C)=O)cc32)[C@@H](C)[C@@H]1[Si](C)(C)c1ccc(OC)cc1,0.657
7,COCCOC(=O)N1C(=O)[C@@]2(c3cc(C#CCC(C(=O)OC)C(=O)OC)ccc31)[C@H](C(=O)N1CCN(c3ncccn3)CC1)[C@H]1C(=O)O[C@H](c3ccccc3)[C@H](c3ccccc3)N1[C@@H]2c1ccc(OCCO)cc1,0.945
8,O=c1cccc(C=Cc2ccccc2)o1,-0.531
9,CCCCC(CC)C(O)C1C=CC2C(=O)N(c3ccccc3)C(=O)C2N1Nc1ccccc1 (centres undefined),1.15
10,COc1ccc([Si](C)(C)[C@@H]2[C@@H](CC(=O)N(CCO)Cc3ccccc3)O[C@]3(C(=O)N(C)c4ccccc43)[C@H]2C)cc1,1.17
11,CC(C)C[C@@H]1NC(=O)[C@H]2C[C@@H](C(=O)NCCCCCNC(=O)CS)[C@@H](c3cccc(OCCO)c3)N2C1=O,0.195
12,O=C(OCCF)C1=CCC(c2cccc(Cl)c2)O1 (centres undefined),0.177
13,O=C(O)[C@@]1(Cc2ccccc2)N=C(c2ccc(OCCCO)cc2)O[C@H]1c1ccccc1,0.915
14,CO[C@H]1O[C@H](CO)[C@@H](OC(=O)Nc2ccc(Oc3ccccc3)cc2)[C@H](OC(=O)Nc2ccccc2)[C@H]1OC(=O)Nc1ccccc1,1.08
15,O=C(CS)NCCCCCCNC(=O)[C@H]1C[C@H]2C(=O)NCC(=O)N2[C@H]1c1ccc(O)cc1,-0.223
16,COCCOC(=O)N1C(=O)[C@@]2(c3cc(C#CCCO)ccc31)[C@H](c1ccc(O)cc1)N1[C@H](c3ccccc3)[C@H](c3ccccc3)OC(=O)[C@H]1[C@@H]2C(N)=O,0.0204
17,CC(C)(C)N1CC=CC23O[C@@H]4/C=C\CCCOC(=O)C4[C@H]2C(=O)N(CCO)[C@@H]3C1=O (some centres undefined),0.0851
